Experimental data from the supplement of paper PMC10981050.
Several values for one entry are separate records, joined by “and”; a condition that tells them apart may be missing. Equal values may be shown once. Where a name gives a salt, the structure may show the parent alone.

What was measured:
Experiment in all cases: cell viability relative to vehicle control; higher = less cytotoxic
Conditions in all cases: 10 µM
K562 = test system: K562
How it was run: (§1)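 After removal of identity-inconsistent compounds, the Selleck bioactive, kinase and epigenetic probe libraries were screened on CRISPR-edited mutant clones and isogenic wild-type clones of four leukaemia lines. Plates were 384-well, each well holding 2000 cells in 50 µL medium and receiving a single 10 µM acoustically dispensed dose. CellTiter-Glo luminescence was read 48 h later, after the supernatant was taken off. Genedata Screener was used to express viability as percent of the on-plate vehicle control.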

MARIMO = test system: MARIMO
How it was run: as §1

MOLM14 = test system: MOLM14
How it was run: as §1

OCI-AML2 = test system: OCI-AML2
How it was run: as §1

Structure (SMILES)	cell viability (K562; SRSF2 genotype: SRSF2 P95H/wt)	cell viability (K562; SRSF2 genotype: SRSF2 wt/wt)	cell viability (MARIMO; SRSF2 genotype: SRSF2 P95H/wt)	cell viability (MARIMO; SRSF2 genotype: SRSF2 wt/wt)	cell viability (MOLM14; SRSF2 genotype: SRSF2 P95H/wt)	cell viability (MOLM14; SRSF2 genotype: SRSF2 wt/wt)	cell viability (OCI-AML2; SRSF2 genotype: P95H/wt)	cell viability (OCI-AML2; SRSF2 genotype: wt/wt)
CS(=O)(=O)c1cccc(C[C@H](NC(=O)c2c(Cl)cc3c(c2Cl)CCN(C(=O)c2ccc4ccoc4c2)C3)C(=O)O)c1 [Lifitegrast]	96.8% and 97%	90.3%	90.5%	102%	93.7%	96.6%	92.2%	94.9%
Cc1cccc(Nc2nc(-c3ccncc3)cs2)c1	78.1% and 89.2%	70.8%	49.3%	64.4%	74.2%	84.9%	64.3%	66.9%
CCn1c2ccccc2c2cc(CNCc3ccccc3OC)ccc21 [HLCL-61 hydrochloride]	81.8% and 88%	84.8%	73.9%	84.8%	75%	88.9%	65.8%	76.6%
O=[N+]([O-])c1ccc(S(=O)(=O)N2CCN(c3ccnc4cc(Cl)ccc34)CC2)c([N+](=O)[O-])c1	69.2% and 80.5%	71.8%	27.1%	30.7%	2.07%	22.7%	0.47%	0.54%
CC(C)=CCC[C@](C)(O[C@@H]1O[C@H](CO)[C@@H](O)[C@H](O)[C@H]1O)[C@H]1CC[C@]2(C)[C@@H]1[C@H](O)C[C@@H]1[C@@]3(C)CC[C@H](O[C@@H]4O[C@H](CO)[C@@H](O)[C@H](O)[C@H]4O[C@@H]4O[C@H](CO)[C@@H](O)[C@H](O)[C@H]4O)C(C)(C)[C@@H]3CC[C@]12C [Ginsenoside Rd]	99.2% and 91.3%	93.4%	94%	96.8%	91.8%	94.5%	88%	103%
N[C@@H](Cc1cc(I)c(Oc2cc(I)c(O)c(I)c2)c(I)c1)C(=O)O [L-Thyroxine]	87.7% and 96.4%	101%	106%	114%	98.8%	106%	102%	114%
COc1cc(/C=C/C(=O)O[C@H]2[C@H](O)[C@@H](CO)O[C@@]2(CO)O[C@H]2O[C@H](CO)[C@@H](O)[C@H](O)[C@H]2O)ccc1O [Sibiricose A5]	113% and 112%	115%	108%	99.2%	110%	112%	107%	95.7%
Cc1c(C(=O)Nc2ccc(Oc3ccnc4[nH]cc(-c5ccccc5)c34)c(F)c2)c(=O)n(-c2ccc(F)cc2)n1C	75.3% and 86.8%	76.8%	84.7%	88.2%	8.77%	13.1%	24.8%	35.5%
CC(=O)OCC(=O)[C@@]1(O)CC[C@H]2[C@@H]3CCC4=CC(=O)C=C[C@]4(C)[C@H]3[C@@H](O)C[C@@]21C [Prednisolone acetate (Omnipred)]	87.3% and 81.8%	84.8%	86.1%	84%	80.5%	80.3%	73.3%	87%
OC[C@H]1O[C@@](CO)(OC[C@@]2(O[C@H]3O[C@H](CO)[C@@H](O)[C@H](O)[C@H]3O)O[C@H](CO)[C@@H](O)[C@@H]2O)[C@@H](O)[C@@H]1O [1-Kestose]	118% and 105%	110%	105%	99.2%	99%	110%	106%	112%
CC(=O)NS(=O)(=O)c1ccc(N)cc1 [Sulfacetamide]	98.7% and 98.1%	111%	90.8%	96.3%	103%	103%	98.4%	106%
CC[C@H]1OC(=O)[C@H](C)[C@@H](O[C@H]2C[C@@](C)(OC)[C@@H](O)[C@H](C)O2)[C@H](C)[C@@H](O[C@@H]2O[C@H](C)C[C@H](N(C)C)[C@H]2O)[C@](C)(O)C[C@@H](C)CN(C)[C@H](C)[C@@H](O)[C@]1(C)O [Azithromycin Dihydrate]	86.8% and 80.4%	82.7%	86%	83.7%	86.8%	93.3%	77.9%	88%
CN(C)CCOc1ccc(/C(=C(/CCCl)c2ccccc2)c2ccccc2)cc1 [Toremifene Citrate (Fareston, Acapodene)]	64.7% and 56.1%	71.9%	53.7%	65.5%	56%	55.7%	60%	51.7%
COc1cc(C(=O)N2CCC(N3CCN(C)CC3)CC2)ccc1Nc1ncc2c(n1)N(C)c1ccccc1C(=O)N2C	49.8% and 57.1%	61.2%	26.9%	31.8%	16.3%	20.6%	10.9%	21.2%
CCCNC(=O)C1OC1C(=O)NC(C(=O)N1CCCC1C(=O)OC)C(C)CC (stereo unspecified) [CA-074 methyl ester (CA-074 Me)]	76.9% and 62.3%	70.2%	66%	90.1%	18.2%	11.8%	25.6%	24.1%
Cc1nc(C(=O)NCC(=O)O)c(O)c2ccc(Oc3ccccc3)cc12 [Roxadustat (FG-4592)]	89.4% and 79.4%	85.7%	79.1%	82.7%	88.5%	84.3%	83.9%	87.5%
COc1cc2oc(=O)ccc2c(OC)c1C[C@@H](O)C(C)(C)O [Toddalolactone]	106% and 101%	104%	102%	105%	112%	106%	102%	104%
O=C(O)c1ccc(Nc2ncc3c(n2)-c2ccc(Cl)cc2C(c2c(F)cccc2F)=NC3)cc1	66.5% and 78.8%	68.1%	80.4%	88.1%	51.4%	35.4%	41.3%	38.8%
CC[C@@H]1C(=O)N(C)c2cnc(Nc3ccc(C(=O)N[C@H]4CC[C@H](N5CCN(CC6CC6)CC5)CC4)cc3OC)nc2N1C(C)C [BI6727 (Volasertib)]	3.41% and 6.94%	9.46%	12.2%	16.7%	3.23%	0.61%	4.52%	11.5%

Structure (SMILES)	cell viability (K562; SRSF2 genotype: SRSF2 P95H/wt)	cell viability (K562; SRSF2 genotype: SRSF2 wt/wt)	cell viability (MARIMO; SRSF2 genotype: SRSF2 P95H/wt)	cell viability (MARIMO; SRSF2 genotype: SRSF2 wt/wt)	cell viability (MOLM14; SRSF2 genotype: SRSF2 P95H/wt)	cell viability (MOLM14; SRSF2 genotype: SRSF2 wt/wt)	cell viability (OCI-AML2; SRSF2 genotype: P95H/wt)	cell viability (OCI-AML2; SRSF2 genotype: wt/wt)
Cc1ccc(C(=O)c2cc(O)c(O)c([N+](=O)[O-])c2)cc1 [Tolcapone]	107% and 113%	112%	109%	111%	106%	109%	113%	97.3%
C[C@@H]1O[C@@H](OC[C@H]2O[C@@H](Oc3cc(O)c4c(c3)O[C@H](c3ccc(O)c(O)c3)CC4=O)[C@H](O)[C@@H](O)[C@@H]2O)[C@H](O)[C@H](O)[C@H]1O [Eriocitrin]	110% and 103%	108%	105%	100%	117%	110%	98.4%	94.6%
CCOc1ccc2ccccc2c1C(=O)N[C@@H]1C(=O)N2[C@@H]1SC(C)(C)[C@@H]2C(=O)O [Nafcillin Sodium]	106%	101%	104%	115%	101%	108%	98%	107%
CN(CC(=O)N(Cc1ccc(C2CCCCC2)cc1)c1ccc(C(=O)O)cc1)S(=O)(=O)c1c(F)c(F)c(F)c(F)c1F	10.6% and 6.35%	7.31%	10.3%	2.43%	0.37%	0.15%	0.12%	0.08%
CC(=O)c1ccc(O)c(C(=O)O)c1 [5-Acetylsalicylic acid]	110% and 106%	98%	106%	112%	101%	107%	102%	105%
CCCOc1ccc2c(c1)CC[C@@H]1[C@@H]2CC[C@]2(C)[C@@H](OC)CC[C@@H]12 [Promestriene]	86.2% and 89.4%	94.1%	76.6%	89.8%	83.1%	97.2%	59.6%	66.2%
CC(=O)O[C@]1(C(C)=O)CC[C@H]2[C@@H]3CCC4=CC(=O)CCC4=C3[C@@H](c3ccc(N(C)C)cc3)C[C@@]21C [Ulipristal acetate]	91% and 94.2%	86.7%	81.7%	95.2%	82.3%	93.6%	84.6%	89.5%
COc1ccc(CC(C)NCC(O)c2ccc(O)c(NC=O)c2)cc1 (stereo unspecified) [Formoterol hemifumarate]	97.2% and 93.9%	91.5%	89.5%	98.5%	86.6%	85.8%	106%	101%
COc1cc2c(cc1OC)-c1cc3ccc(OC)c(OC)c3c[n+]1CC2 [Palmatine]	80.5% and 88.6%	90.2%	92.6%	92%	93.5%	90.9%	88.8%	78.7%
Cc1cccc(C)c1OCC(=O)N[C@@H](Cc1ccccc1)[C@@H](O)C[C@H](Cc1ccccc1)NC(=O)[C@H](C(C)C)N1CCCNC1=O [Lopinavir (ABT-378)]	85.5% and 94.8%	86.7%	97.4%	98.2%	92.2%	102%	97.3%	92.2%
O=C1C(=C(O)C=Cc2ccc(O)cc2)C(O)=C([C@@H]2O[C@H](CO)[C@@H](O)[C@H](O)[C@H]2O)C(=O)C1(O)[C@@H]1O[C@H](CO)[C@@H](O)[C@H](O)[C@H]1O (stereo partly specified) [Hydroxy safflor yellow A]	90% and 88%	84.7%	90.1%	97.3%	85.4%	87.7%	89.7%	104%
O=C(O)/C=C/c1ccc(O)c(O)c1 [Caffeic acid]	99.1% and 100%	94.3%	94.2%	105%	97.7%	101%	76.2%	92.7%
CC(C)CN(CC(=O)N1CCN(CC(OCc2ccc3ccccc3c2)c2ccc(Cl)cc2Cl)CC1)CC(C)C (stereo unspecified)	73.4% and 83%	79.2%	54.3%	43.2%	56.2%	71%	36%	41.8%
FC(F)(F)Oc1ccc2nc(-c3ccc(OCCOCCOc4ccc(-c5nc6ccc(OC(F)(F)F)cc6[nH]5)nc4)cn3)[nH]c2c1	52.4% and 53%	56.4%	26.9%	39.3%	50.4%	41.3%	18.4%	24.8%
C[C@]12CCC3=C4CCC(=O)C=C4CC[C@H]3[C@@H]1CC[C@@]2(O)CC#N [Dienogest]	104% and 96.7%	102%	93%	107%	100%	103%	104%	106%
CCOc1cc(N)c(Cl)cc1C(=O)NCC1CN(Cc2ccc(F)cc2)CCO1 (stereo unspecified) [Mosapride citrate]	82.7% and 81.9%	80%	74.1%	89.5%	103%	93.2%	81.5%	82.3%
O=C1C(=Cc2cccnc2)C(=O)c2ccccc21	110% and 102%	116%	94.2%	102%	89%	99.4%	102%	102%
C[C@H](CCC(=O)O)[C@H]1CC[C@H]2[C@@H]3C[C@H](O)[C@@H]4C[C@H](O)CC[C@]4(C)[C@H]3CC[C@]12C [Hyodeoxycholic acid (HDCA)]	92.5% and 93.9%	88.6%	87.5%	94.3%	93.5%	97.5%	93.1%	97.4%
